Bioassay records: PubChem, Broad Institute
Tg IFNy HTS = T. gondii growth inhibition with IFN-gamma, primary screen, cell-based | Toxoplasma gondii growth in IFN-gamma-treated host cells; active compounds read low | activity change, negative = inhibition, % (concentration not given with the values) | 69,000 tested, 3.8% active | AID 1259416, 2018; in the data active = activity change below about -70%, passing the limit was not always enough;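 also: host cells are HeLa cells infected with Toxoplasma gondii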
Numbers without * were called inactive; ! = not active in a repeat. Only a selection was taken, and hits are over-represented in it overall.

SMILES	Tg IFNy HTS
COc1cc(NC(=S)NC(=O)c2cccs2)ccc1NC(=O)C(C)C	51.2
CCN1c2cc(C)ccc2-n2cccc2C12CCN(C(=O)Nc1ccccc1)CC2	-12.9
NC(=O)c1[nH]c(C2CCCN(C(=O)COc3ccccc3)C2)nc1-c1ccccc1 (configuration not stated)	-22.7
CS(=O)(=O)N1CCC2(CC1)CC(NC1CCOCC1)c1ccccc12 (configuration not stated)	61.4
NCC1CCN(Cc2cnc(NCc3ccccc3)nc2)C1 (configuration not stated)	0.8
Cc1c(CN(C)C(=O)c2cc(CN3CCOCC3)on2)[nH]c2ccccc12	10.7
Cc1ccc(N2C[C@H]3COC[C@@H](CC(=O)N(C)C)[C@H]3C2)nn1	12.2
Cc1ccc(NC(=O)N2CCC(c3nc(C(=O)N4CCCC4)c(C)o3)CC2)c(C)c1	-77.4*
O=C(c1ccc(-c2cncnc2)nc1)N1CCCC(c2ccccc2)CC1 (configuration not stated)	-29.1
O=C(NCCc1ccc(Cl)cc1)c1cccc2nsnc12	-16.8
CCOc1cccc(C2c3[nH]c4ccccc4c3CCN2C(=O)c2cccnc2)c1 (configuration not stated)	189.0
C[C@H]1OC(O)[C@H](O)[C@H](O)[C@H]1O (some centres not stated)	4.9
COc1ccc(-c2n[nH]c(=S)n2Cc2ccccc2)cc1	52.7
COc1ccc2c(c1)CCc1c-2nc2ccccc2c1N1CCOCC1	-98.4*
CC(C)c1cc(C(=O)NCc2nc(-c3ccccc3)no2)n(C)n1	-100.0*
COc1ccc(C2c3[nH]c4ccccc4c3CCN2C(=O)c2cccnc2)cc1 (configuration not stated)	256.0
CCOc1ccccc1NS(=O)(=O)c1cccs1	2.9
COc1ccc(C(=O)O/N=C2/C(=O)N(C)c3ccccc32)cc1	-100.2*
COc1ccc(NC(=O)N2CCC(c3nc(C(=O)N(C)C)c(C)o3)CC2)c(OC)c1	436.8
CCn1c(C2CCN(Cc3cnc(-c4ccccc4)nc3)CC2)nn(C)c1=O	-7.1
O=C1CCc2cc(S(=O)(=O)N3CCC(Cc4ccccc4)CC3)cc3c2N1CCC3	-0.4
Cn1cc(CN2CCC3(CC2)CN(Cc2cccnc2)CCO3)cn1	3.4
C/C=C/c1ccc([C@@H]2[C@@H](CO)N3C(=O)CN(C(=O)Nc4ccc(F)cc4)C[C@@H]23)cc1	-0.9
CCCN1C(=O)CCc2cc(C(=O)NCCOC)ccc21	-0.3
C[C@H](CO)N1C[C@H](C)[C@H](CN(C)S(=O)(=O)c2cccc(F)c2)Oc2ncc(C#CC3(O)CCCC3)cc2C1=O	60.4
SMILES	Tg IFNy HTS
Cc1cc(C)cc(C(=O)Nc2ccc(-c3nc(Cn4cccn4)c(C)o3)cc2)c1	13.9
O=C(c1cnc(CN2CCCC2)s1)N1CC(c2cccnc2)C1	-19.2
COCC(=O)N[C@H]1CN(Cc2scnc2C)C[C@H]2CCCO[C@H]21	-81.2*
c1ccc(C2CCCN(c3ncnc4c3CCNC4)CC2)cc1 (configuration not stated)	-79.0*
Cn1cc(CN2CCC(C(O)(c3ccccc3)c3ccccc3)CC2)cn1	4.3
CN1C(=O)CCc2cc(NS(=O)(=O)c3ccc(Cl)c(Cl)c3)ccc21	-87.4*
C#C[C@]1(OC(C)=O)CCC2C3CCC4=C/C(=N/O)CCC4C3CC[C@@]21CC (some centres not stated)	-77.8*
Cc1cc(CN2CCN(c3c(Br)cnc4nc(-c5ccc(N6CCN(C)CC6)cc5)[nH]c34)CC2)no1	-74.3*
CCCCc1ccc(Nc2ncnc3c2cnn3-c2cccc(C)c2)cc1	-68.3
CCc1ccc(NS(=O)(=O)c2cc3c4c(c2)CCN4C(=O)CC3)cc1	-5.3
CCc1cc(NCCCN2CCCC2=O)nc(N2CCOCC2)n1	12.8
Cc1ccc(-c2cnc(NC(=O)CCc3c(C)nn4cnnc4c3C)n2C)cc1C	0.3
Cc1cnc(N2CCc3ncnc(-c4cnn(C)c4)c3CC2)nc1	-2.9
Cc1ccc(Nc2nc(C(=O)NC3CCCCCC3)nc3ccccc23)cc1	-74.5*
CC(C)Cc1cc(C(=O)NC(C)c2cn3ccsc3n2)n(C)n1 (configuration not stated)	-7.7
CC1(C(=O)N2CCC(c3n[nH]c(=O)n3Cc3ccccc3)CC2)CCCO1 (configuration not stated)	-2.6
C[C@]12CCC3c4ccc(O)cc4CCC3C1CC[C@@H]2O (some centres not stated)	-73.7*
O=C1CCc2cc(S(=O)(=O)Nc3cccc4c3CCCC4)cc3c2N1CC3	-113.7*
CCOc1ccc(CNC(=O)c2nc(Nc3cccc(C)c3)c3ccccc3n2)cc1	-94.1*
COc1ccc(-c2nc(C)c(CCNS(=O)(=O)c3cc(Cl)ccc3Cl)s2)cc1	409.6
CCc1ccc(CN2CCC(c3n[nH]c(=O)n3CC)CC2)nc1	-2.2
COc1ccc2c(c1OC)C(=O)OC2[C@H]1c2c(cc3c(c2OC)OCO3)CCN1C (some centres not stated)	23.7
COc1ccccc1CN1C(=O)O[C@@H]2CN(C(=O)c3cc4ccccc4o3)C[C@@H]21	-2.1
CC(C)c1nccc(-c2c(-c3ccccc3)ncn2C(C)Cc2ccncc2)n1 (configuration not stated)	-52.0
C[C@@H]1CN([C@@H](C)CO)C(=O)c2cccc(NS(C)(=O)=O)c2O[C@H]1CN(C)Cc1ccc(-c2ccccc2)cc1	-23.3
SMILES	Tg IFNy HTS
CO[C@H]1CCN(C(=O)c2cc(C3CC3)on2)C[C@@H]1Cc1cccc(C)c1	-1.2
C=CCO[C@@H]1CCN(c2cc(OC)ncn2)[C@H]1Cc1cnn(C)c1	-50.6
COc1cccc(CN2CC3(CCN(S(C)(=O)=O)CC3)c3c(n(C)c4cc(OC)ccc34)[C@H]2CO)c1	434.6
CC(C)(C)c1ccc(CN2CCN(c3cc(N)nc(N)n3)CC2)cc1	-0.4
COc1cccc(CNC(=O)C2CC3(CO2)CN(C(C)C)c2ccccc23)c1 (configuration not stated)	17.1
Cc1n[nH]c(=O)c(N)c1-c1cc(-c2ccsc2)n[nH]1	-63.9
CNC(=O)[C@@H]1CC[C@H]2[C@@H](CCN2C(=O)N2CCCC2)O1	5.4
CCCCNC(=O)N1CCN(c2ncc(Br)cn2)CC1	-60.5
Cc1nc(C)c(C(=O)N2CCC(O)(Cn3ccc4nc(-c5ccncc5)ccc43)CC2)s1	-22.9
CC(C)c1cc(C(=O)N2CCOC(CCc3ccccc3)C2)no1 (configuration not stated)	-51.7
CN1CC(C(=O)O)CN2CCN(Cc3nccs3)CC2C1 (configuration not stated)	-0.3
Cc1ccc(S(=O)(=O)Nc2c(Cl)c(Cl)nc(C#N)c2Cl)cc1	-92.7*
CCN1C(=O)CCc2cc(NC(=O)C3CC3)ccc21	-0.9
C=CCN(C)Cc1cccc(C(=O)Nc2cnn(C)c2)c1	-52.7
CC(=O)Nc1ccc(S(=O)(=O)NCc2nc(-c3ccc(C)cc3)oc2C)cc1	38.2
O=S(=O)(c1ccccc1)N1CCN(CC(O)COc2ccc3ccccc3c2)CC1 (configuration not stated)	-82.7*
